The whole screen tested about 48,000 compounds, of which about 13,000 (27%) showed an effect of 50% or more. The list shows a part of the results.
tested on: Wolbachia pipientis; test: Anti-Wolbachia Cell-Based Screen; format: functional; set-up: scale not given: in the data most compounds retested in dose-response had high values; settings: 5 µM

Row | SMILES | Percent Effect [%]
1 | Cc1nc(NC(=O)CCc2c(C)nc3cc(O)nn3c2C)sc1C | 101.2
2 | O=C(NCc1ccncc1)N(Cc1ccc(F)cc1F)C1CC1 | -2.267
3 | CC(C)(C)OC(=O)N1CCC(C(=O)NCCNc2ncccn2)CC1 | 98.46
4 | Cc1ccc2c(c1)C(N1CCOCC1)CC21CCNCC1 (stereo unspecified) | -7.905
5 | C[C@@H]1CN(C(=O)c2ccc(=O)[nH]c2)CC[C@@]1(O)C1CCOCC1 | -4.844
6 | CSCCCN1CC[C@@H](NC(=O)c2cnccn2)[C@H](O)C1 | -11.75
7 | CCn1nc(C)c(CN(CCOC)C(=O)c2ccc(=O)[nH]n2)c1C | -5.597
8 | O=C1CSc2ccccc2N1CC(=O)N1CCCCC1c1nccs1 (stereo unspecified) | 2.391
9 | Cc1cc(C2CCCN(C(=O)c3cccnc3)C2)ccn1 (stereo unspecified) | 84.57
10 | Cc1ncsc1CCCn1ccnc1-c1cc2n(n1)CCCNC2 | -0.1089
11 | Cc1cn2c(n1)CCC(NC(=O)c1cncnc1C)C2 (stereo unspecified) | 122.4
12 | O=C(c1ccsc1)N1CCC2(CCN2Cc2ccc(F)cc2)C1 (stereo unspecified) | -0.5147
13 | Cc1cc(C(=O)NCc2ccnc(N3CCN(C)CC3)c2)c(C)s1 | 0.2044
14 | Cc1csc(N2CCN(C(=O)CCNc3ncccn3)CC2)n1 | -3.8
15 | CSCCCN1CCn2nc(CNC(C)=O)cc2C1 | -21.5
16 | CCn1cnnc1C1CCN(C(=O)c2cccc(-n3cccc3)c2)CC1 | 173.7
17 | CCN(CC)S(=O)(=O)N1CCc2nc(C3CCNCC3)ncc2C1.Cl | 116.7
18 | Cc1oc(C(=O)Nc2ccccc2F)cc1S(N)(=O)=O | 99.25
19 | CC(C)NC(=O)c1cnc(Sc2nccn2C)c(Cl)c1 | 7.154
20 | Cc1ccc(-c2nnc(CN3CC[C@H](CO)[C@@H](O)C3)o2)n1C | -9.968
21 | COc1ccc(N(C)C(=O)c2ccc(Cl)c(S(C)(=O)=O)c2)cn1 | -5.224
22 | CS(=O)(=O)N1C[C@H]2CCCN(Cc3cccs3)[C@H]2C1.O=C(O)C(F)(F)F | 3.048

Row | SMILES | Percent Effect [%]
23 | O=C1CC2(CCN(C(=O)c3ccccn3)CC2)Oc2c(Br)cc(Br)cc21 | 106.1
24 | CCc1nc(C2CCCN(C(=O)C3=NN(CC)C(=O)CC3)C2)no1 (stereo unspecified) | 20.67
25 | Clc1ccccc1OC1CCN(CC2CCOC2)CC1 (stereo unspecified) | -1.584
26 | c1ccc(CN2Cc3ccnn3CC(COCc3cccnc3)C2)nc1 (stereo unspecified) | -0.5546
27 | CCCn1cc(-c2ccnc(NC3CCCc4ccccc43)n2)c(C)n1 (stereo unspecified) | 2.739
28 | CC(=O)N1CCC(N2C[C@@H](F)[C@@H](OCc3nc4ncccc4[nH]3)C2)CC1 | -11.9
29 | COc1ccccc1OCC(=O)NS(=O)(=O)c1ccc(Cl)cc1F | 6.198
30 | CN(C)C(=O)C1CN(Cc2ccc(C#N)cc2F)c2ccccc2O1 (stereo unspecified) | -1.206
31 | CCS(=O)(=O)N1CCc2ccc(NC(=O)Nc3ccc(F)cc3F)cc21 | 3.435
32 | Cn1cnnc1S(=O)(=O)C1CCN(S(=O)(=O)c2c(Cl)cccc2Cl)CC1 | -14.3
33 | Cc1cnn(CC2CCCN2CC(=O)Nc2nccs2)c1 (stereo unspecified) | 91.79
34 | CCc1cnc(CN(C(C)=O)C2CCN(CCS(C)(=O)=O)C2)o1 (stereo unspecified) | -15.83
35 | Cc1nc[nH]c1-c1nccn1CCN1CCCOC1=O | 97.83
36 | O=C(C1CCCN1c1ncnc2ccsc12)N1CCSCC1 (stereo unspecified) | -9.281
37 | CN(Cc1nc2ccccc2c(=O)[nH]1)C1CC(=O)N(C2CC2)C1=O (stereo unspecified) | -0.4558
38 | CCN(Cc1nc(COC)no1)C(=O)CCn1c(C)cc2ccccc21 | -20.66
39 | CC(=O)N1CCC(Cc2cccc(-c3ccnn3C)n2)CC1 | 116.5
40 | O=C(NCC(F)(F)F)c1nnn(-c2ccccc2)c1C(F)(F)F | -4.958
41 | Cc1c(C)n(Cc2ccccn2)c2nc3c(c(N)c12)CCCC3 | 5.52
42 | CC(=O)c1ccc(NC(=O)NC(C(=O)N(C)C)C(C)C)cc1 (stereo unspecified) | -8.422
43 | CN1C(=O)CC(C(=O)O)C12CCN(Cc1ccc(Cl)c(Cl)c1)CC2 (stereo unspecified) | -9.214
44 | CN(CCCc1cc(-c2ccc(F)cc2)n[nH]1)C(=O)CCn1cncn1 | -5.05

Row | SMILES | Percent Effect [%]
45 | COCCN1CCC(NC(=O)Nc2cccc(F)c2)C1 (stereo unspecified) | -22.85
46 | O=C(O)C(F)(F)F.O=C(O)C(F)(F)F.O=C1COC2(COCCN(Cc3cccnc3)C2)CN1c1ccccc1 (stereo unspecified) | -10.32
47 | COCCO[C@H]1CCN(c2ccc(C)nn2)[C@H]1Cc1cccnc1.O=C(O)C(F)(F)F.O=C(O)C(F)(F)F | 97.63
48 | O=C([C@@H]1CCO[C@@H]2CCN(Cc3cccnc3)C[C@H]21)N1CCCCO1 | 13.27
49 | CCc1nnsc1C(=O)NC1CCN(CCOc2ccc(Br)cc2)CC1 | -5.495
50 | Cc1oc(-c2ccco2)nc1CN1CCc2cnc(C(C)C)nc2C1 | 92.73
51 | CCN(Cc1ccc2c(c1)OCO2)C(=O)CCc1c(C)nc(C)[nH]c1=O | -8.876
52 | Cc1ncccc1NC(=O)c1nc2c(n1C)CCN(C(=O)C1CC1)C2 | 102
53 | Cc1cncc(C(=O)N2CCNCC2C(=O)Nc2ccc(C)nc2)c1 (stereo unspecified) | 4.535
54 | O=C(O)C(F)(F)F.O=C1COC2(CCN(CC3CC3)CC2)CN1c1ccccc1 | -2.17
55 | Cc1nc2c(c(N3CCC(O)(Cn4ccnc4)CC3)n1)CCNCC2 | -21.19
56 | COCC(=O)N(Cc1cccnc1)CC1CCCN(C2CCCCC2)C1 (stereo unspecified) | -12.35
57 | O=C(c1ccnnc1)N1C[C@@H]2CC[C@H](Oc3cccc(F)c3)[C@@H]2C1 | -13.73
58 | Cc1cc(C)n(Cc2ccc(-c3noc(C(=O)NCCCO)n3)cc2)n1 | 113.7
59 | Cl.Cl.O=C(NCc1cncc2c1CCN(C1CCOCC1)C2)c1ccco1 | 116
60 | CS(=O)(=O)NCCN1CCSCC1c1ccc(Cl)cc1 (stereo unspecified) | 7.054
61 | CC(=O)N1CC(=O)N(c2cnn(C)c2)CC12CCN(Cc1nccs1)C2 (stereo unspecified) | -3.662
62 | COCCN1CCN(C(=O)c2ccc(C)cc2OC)[C@H]2CS(=O)(=O)C[C@H]21 | 5.009
63 | COCCN1Cc2ccccc2C2(CCN(C(=O)c3ccco3)CC2)C1 | 91.37
64 | CN(Cc1cccs1)C(=O)CN(C)C1CCc2ccccc21 (stereo unspecified) | 8.524
65 | Cc1ccc(C(=O)Nc2cc(C(N)=O)ccc2CN(C)C)cc1Cl | -14.19
66 | COc1cccc(-n2nnc(C(=O)N3CCN(C)CC3C)c2C)c1 (stereo unspecified) | 13.25
